For 9 compounds, z-score and composite z-score results are on record in PubChem BioAssay.

Activity calls are given as the source filed them. Unless noted, no rule for the calls is given here.

Test [1] is described as follows: HepG2 liver cancer cell viability effects, profiling panel, resazurin fluorescence, 24 h, PK04 Diversity Set (AID 1172). The settings on record: higher = more signal. On the technique in general: The colour change of resazurin is a common sign of viable cells or microbes.
Test [2] in a line: basal S. cerevisiae growth modulation, no modifier, primary screen, OD600, strain BY4716, 24 h, basal condition (AID 1173). The settings on record: OD600, 24 h; higher = more signal, called active from +8 up or from −8 down unless noted.
A short description of test [3]: MM1S myeloma cell viability, profiling panel, resazurin fluorescence, basal, 24 h, PK04 Diversity Set (AID 1174).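 Also: MM1S multiple myeloma cell line.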 To be noted: higher = more signal, called active from +8 up or from −8 down unless noted.
Test [4] concerns the target Dihydroorotate dehydrogenase (quinone), mitochondrial (Plasmodium falciparum (isolate 3D7)) (UniProt Q08210). Kind of test: PfDHODH enzyme inhibitors, primary screen, biochemical, C-terminal His tag, absorbance 600 nm (AID 1175).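 Also: recombinant parasite enzyme with a five histidine tag at its C terminus.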 The settings on record: DCIP absorbance 600 nm; higher = more signal, called active from +8 up or from −8 down unless noted.
Test [5] is described as follows: P. aeruginosa biofilm formation inhibitors, primary screen, strain PAO1, LB-PBS medium, absorbance 600 nm (AID 1176). The settings on record: P. aeruginosa PAO1 growth/biofilm, A600, 12 h; higher = more signal.
Test [6] in a line: S. cerevisiae RM11-1a growth modifiers, primary screen, strain RM11-1a, OD600, basal, 24 h (AID 1177).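 Also: cultures grown under basal conditions with no added stressor.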 The settings on record: OD600, 24 h; higher = more signal, called active from +8 up or from −8 down unless noted.
Test [7] is described as follows: E. coli acrAB mutant growth effects, primary screen, E. coli filamentation inducers, strain DRC39, OD650, 24 h (AID 1178).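 Also: growth measured as culture turbidity by optical density at 650 nm.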 To be noted: higher = more signal, called active from +8 up or from −8 down unless noted.
Test [8] is described as follows: E. coli acrAB mutant growth effects, primary screen, E. coli filamentation inducers, strain DRC39, OD650, 48 h (AID 1179).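 Also: screen aims at cell division blockers that make cells filament.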 To be noted: E. coli DRC39 delta-acrAB growth, higher = more signal, called active from +8 up or from −8 down unless noted.
Test [9] can be described thus: RPMI8226 myeloma cell viability, profiling panel, resazurin fluorescence, basal, 24 h, PK04 Diversity Set (AID 1180).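 Also: RPMI8826 multiple myeloma cell line at 5000 cells per well.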 The settings on record: higher = more signal; RPMI8226 viability, resazurin fluorescence, 24 h unless noted.
Test [10] has as its target E3 ubiquitin-protein ligase XIAP (Homo sapiens) (UniProt P98170). Kind of test: XIAP binders, primary screen, biophysical, small-molecule microarray, fluorescence 635 nm (AID 1181).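 Also: score merges 667 nm emission and signal to noise over triplicate slides.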 The settings on record: small-molecule microarray binding, higher = more signal.
Test [11] deals with XIP peptide (Xip251-270) binding. Kind of test: small-molecule binders of XIP peptide, primary screen, biochemical, small-molecule microarray, fluorescence 635/667 nm, 0.1 µg/mL protein (AID 1182). To be noted: fluorescent protein binding, 635 nm; higher = more signal, called active from +8 up or from −8 down unless noted.
The next test concerns XIP peptide (Xip251-270). Kind of test: small-molecule binders of XIP peptide, primary screen, biochemical, small-molecule microarray, fluorescence 635/667 nm, 0.5 µg/mL protein (AID 1183). The settings on record: small-molecule microarray binding, fluorescence 635 nm; higher = more signal.
Test [12] in a line: Plasmodium falciparum growth inhibition, primary screen, strain 3D7, DAPI fluorescence, 100 nL (AID 1184).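 Also: parasites grown inside human red blood cells in medium with human serum.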 To be noted: P. falciparum 3D7 growth, 3 d, higher = more signal.
Test [13] addresses Homeobox protein Hox-A13 (Mus musculus) (UniProt Q62424). Kind of test: inhibitors of HoxA13-DNA binding, primary screen, biochemical, fluorescence polarization, labeled oligonucleotide (AID 1185). The settings on record: 15 min; higher = more signal, called active from +8 up or from −8 down unless noted. (In fluorescence polarisation assays a small probe gives low polarisation when free and higher when bound to something large.)

Test [14] is described as follows: inhibitors of hydroxyurea-induced Chk1 phosphorylation, primary screen, imaging, HeLa, phospho-Chk1 antibody, percent positive cells (AID 1186). To be noted: hydroxyurea-induced phospho-Chk1 immunofluorescence imaging, higher = more signal.
The nature of test [15]: inhibitors of hydroxyurea-induced Chk1 phosphorylation, primary screen, imaging, HeLa, phospho-Chk1 nuclear intensity (AID 1187). The settings on record: hydroxyurea-induced phospho-Chk1 immunofluorescence imaging, higher = more signal.

Sequence of Homeobox protein Hox-A13 (Mus musculus) (Q62424 whole entry, looked up): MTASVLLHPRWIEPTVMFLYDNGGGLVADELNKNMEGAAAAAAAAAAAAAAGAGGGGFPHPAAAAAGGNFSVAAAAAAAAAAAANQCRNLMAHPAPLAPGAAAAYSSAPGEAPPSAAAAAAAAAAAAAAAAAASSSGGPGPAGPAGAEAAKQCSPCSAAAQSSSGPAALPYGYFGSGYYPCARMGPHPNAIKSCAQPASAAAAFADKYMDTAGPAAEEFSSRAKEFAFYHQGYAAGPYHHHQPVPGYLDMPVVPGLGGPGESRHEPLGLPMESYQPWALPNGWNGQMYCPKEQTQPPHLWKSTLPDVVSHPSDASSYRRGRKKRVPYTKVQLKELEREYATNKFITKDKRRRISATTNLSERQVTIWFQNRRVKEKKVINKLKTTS
Sequence of Dihydroorotate dehydrogenase (quinone), mitochondrial (Plasmodium falciparum (isolate 3D7)) (Q08210 whole entry, looked up): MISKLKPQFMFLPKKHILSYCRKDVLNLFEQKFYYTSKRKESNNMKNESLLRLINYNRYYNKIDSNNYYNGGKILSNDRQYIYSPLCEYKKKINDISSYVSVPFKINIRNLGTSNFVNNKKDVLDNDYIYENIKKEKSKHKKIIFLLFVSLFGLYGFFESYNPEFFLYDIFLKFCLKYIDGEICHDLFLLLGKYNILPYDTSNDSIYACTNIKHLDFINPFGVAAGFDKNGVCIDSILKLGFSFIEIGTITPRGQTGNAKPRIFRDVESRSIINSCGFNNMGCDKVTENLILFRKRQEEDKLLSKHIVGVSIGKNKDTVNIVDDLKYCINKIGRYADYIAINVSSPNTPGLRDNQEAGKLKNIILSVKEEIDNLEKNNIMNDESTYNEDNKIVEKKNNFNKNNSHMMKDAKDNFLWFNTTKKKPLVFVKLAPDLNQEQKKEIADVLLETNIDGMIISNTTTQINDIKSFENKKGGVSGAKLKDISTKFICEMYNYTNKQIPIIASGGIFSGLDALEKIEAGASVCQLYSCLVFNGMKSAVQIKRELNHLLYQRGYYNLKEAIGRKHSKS
Sequence of E3 ubiquitin-protein ligase XIAP (Homo sapiens) (P98170 whole entry, looked up): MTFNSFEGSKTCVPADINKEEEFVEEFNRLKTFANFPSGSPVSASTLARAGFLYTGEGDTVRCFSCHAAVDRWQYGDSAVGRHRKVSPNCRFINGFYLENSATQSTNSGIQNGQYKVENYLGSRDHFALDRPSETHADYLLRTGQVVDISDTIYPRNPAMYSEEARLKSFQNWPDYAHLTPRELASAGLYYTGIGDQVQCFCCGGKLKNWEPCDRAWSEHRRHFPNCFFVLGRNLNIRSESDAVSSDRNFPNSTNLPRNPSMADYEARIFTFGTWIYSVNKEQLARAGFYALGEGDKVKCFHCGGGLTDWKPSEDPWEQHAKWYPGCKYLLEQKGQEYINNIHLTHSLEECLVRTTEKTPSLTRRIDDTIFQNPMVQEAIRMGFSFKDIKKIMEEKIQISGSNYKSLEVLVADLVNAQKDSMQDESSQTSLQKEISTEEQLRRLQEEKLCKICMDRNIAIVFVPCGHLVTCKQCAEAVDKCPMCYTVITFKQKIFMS

As for `CN1CCc2nc(CO)c(CO)cc2C1`, the z-score is 0.328 in [1]; 1.31 (inactive) in test [2]; 0.692 (inactive) in test [3]; -0.188 (inactive) in [5]; 1.18 (inactive) in test [6]; 0.0008 (inactive) in test [7]. The z-score in test [8] is -0.019 (inactive); in [9], 1.42; in [12], -0.221; in [13], -0.184 (inactive). The composite z-score in test [4] was 0.693 (inactive); in test [10], -0.144; in test [11], -0.102 (inactive); in the test on XIP peptide (Xip251-270), -0.446.
As for `COC(=O)[C@H]1[C@H](c2ccccc2)C(=O)[C@]2(O)c3ccccc3O[C@@]12c1ccccc1`, the z-score in test [1] was -0.514; in test [2] it was -2.2 (inactive); in [3], -0.417 (inactive); in [5], 0.711 (inactive); in test [6] it was -1.43 (inactive); in [7] it was 0.401 (inactive). The z-score in test [8] was -1.04 (inactive); in [9], -0.865; in [12], 0.332; in [13], -0.116 (inactive). Besides, the composite z-score in [4] was -1.36 (inactive); in test [10] it was 0.17; in test [11], -0.013 (inactive); in the test on XIP peptide (Xip251-270), 0.364.
Regarding `C[C@@H]1Cc2c(cnc3c2CN(C)CC3)CO1`, the z-score in test [1] was 0.507; in [2], -0.583 (inactive); in test [3], 0.335 (inactive); in [5], 0.0008 (inactive); in test [6] it was -0.498 (inactive); in test [7] it was -0.151 (inactive). Further, the z-score in test [8] was 0.0072 (inactive); in [9] it was 0.992; in test [12] it was -0.0396; in [13], -2.8 (inactive). In addition, the composite z-score in [4] is -0.7 (inactive); in test [10], 0.276; in test [11], -0.422 (inactive); in the test with XIP peptide (Xip251-270) it was 0.188.
Turning to `COC(=O)NCC=Cc1nc(CCC=CC(=O)O[C@H]2CC3CC(=O)O[C@@H](C=CCC(C)C)C[C@@H]4CC[C@H](C)[C@@H](C[C@@H](OC)C[C@H](C2)O3)O4)co1`, the z-score in test [1] was -1.05; in test [2] it was -1.03 (inactive); in test [3], -2.04 (inactive); in test [5], 0.168 (inactive); in test [6] it was -0.659 (inactive); in [7], 0.523 (inactive). Besides, the z-score is 0.666 (inactive) in [8], -1.95 in [9], -1.65 in test [12] and -2.54 (inactive) in [13]. Also, the composite z-score was -0.646 (inactive) in [4], -0.102 in test [10], 0.0433 (inactive) in test [11] and -1 in the test with XIP peptide (Xip251-270).
Consider `CCCC=C(CCC)[C@@H](NP(=O)(c1ccccc1)c1ccccc1)c1ccccc1`, for which the z-score in test [1] is 2.47; in test [2], 1.4 (inactive); in [3] it was 1.16 (inactive); in test [5], 0.0944 (inactive); in [6], -0.903 (inactive); in test [7], -0.486 (inactive). The z-score was -0.236 (inactive) in [8]; 1.3 in test [9]; -0.81 in test [12]; -1.64 (inactive) in test [13]; 0.17 (inactive) in test [14]; 0.404 (inactive) in [15]. Besides, the composite z-score is 0.0585 (inactive) in test [4], 0.0205 in test [10], 0.147 (inactive) in [11] and 0.158 in the test with XIP peptide (Xip251-270).
For `COC(=O)[C@@]1(Cc2ccccc2)[C@H]2c3cc(C(=O)N(C)C)[nH]c3C[C@H]2CN1C(=O)c1ccccc1`, the z-score in [1] was -0.154; in test [2] it was 0.887 (inactive); in test [3], -0.693 (inactive); in test [5] it was 0.0944 (inactive); in test [6], 0.439 (inactive); in test [7], -0.513 (inactive). In addition, the z-score in test [8] is 0.0889 (inactive); in test [9], -0.57; in test [12], 0.747; in test [13], -3.47 (inactive); in test [14], -0.493 (inactive); in test [15], -0.73 (inactive). The composite z-score in test [4] is -0.434 (inactive); in [10], 0.215; in [11], 0.665 (inactive); with XIP peptide (Xip251-270) it was -0.456.
With `C[C@@H]1OC=C2[C@@H](O)[C@H]3O[C@H]3C(=O)[C@]23[C@H]1[C@H]1C2=C([C@@H](O)[C@H]4O[C@H]4C2=O)[C@@H]3O[C@@H]1C`, the z-score in test [1] is 0.216; in test [2], 0.243 (inactive); in test [3], 0.103 (inactive); in test [5] it was 0.0251 (inactive); in test [6] it was -0.541 (inactive); in test [7], -0.03 (inactive). The z-score was -0.0416 (inactive) in test [8], 0.864 in test [9], 0.487 in [12] and -0.299 (inactive) in test [13]. For the same compound, the composite z-score in test [4] was -0.0198 (inactive); in [10] it was -0.135; in test [11] it was -0.496 (inactive); in the test with XIP peptide (Xip251-270), -0.465.
Consider `O=P(c1ccccc1)(c1ccccc1)N1CC2(CC2)CC(O)(c2ccccc2)C1` (centres undefined), for which the z-score was -0.561 in [1]; 0.12 (inactive) in test [2]; -1.03 (inactive) in [3]; 0.315 (inactive) in test [5]; 0.445 (inactive) in test [6]; -0.32 (inactive) in test [7]. Moreover, the z-score in test [8] is 0.158 (inactive); in [9], -1.22; in test [12], 0.45; in [13] it was -2.7 (inactive); in test [14], 0.37 (inactive); in [15], 0.613 (inactive). Further, the composite z-score in test [4] is -0.001 (inactive); in test [10], 0.143; in test [11] it was 0.115 (inactive); in the test with XIP peptide (Xip251-270), 0.725.
For `C=C(CC1(C(C)NP(=O)(c2ccccc2)c2ccccc2)CC1)c1ccccc1` (centres undefined), the z-score is 0.901 in test [1]; -16.1 (active) in test [2]; 0.794 (inactive) in test [3]; 1.38 (inactive) in test [5]; -16 (active) in test [6]; -0.628 (inactive) in test [7]. Also, the z-score in test [8] was -0.645 (inactive); in test [9], 2; in [12], -1.1; in test [13] it was -5.49 (inactive); in test [14], 0.137 (inactive); in [15], 0.321 (inactive). In addition, the composite z-score in test [4] was -0.626 (inactive); in test [10] it was 0.525; in test [11], -0.131 (inactive); with XIP peptide (Xip251-270), 0.858.
